Assay outcomes: PubChem BioAssay, National Center for Advancing Translational Sciences (NCATS)
Rows were chosen to be rich in hits. Some 10% of all compounds tested hit in one or more screens of this group.
SARS PLpro yeast = SARS-CoV PLP inhibition in yeast. S. cerevisiae expressing SARS-CoV PLpro, growth rescue. Potency, µM (highest dose often 32.9 µM), for the others: top-dose activity, positive = growth rescue, hits mostly activators. actives 0.19% (n = 330,000); note: 0% is about no effect; nearly all actives have a fitted effect of over 55% in size
NS1 function inh = influenza NS1 inhibition. Potency, µM (doses to about 46.1 µM), for inactives: at the highest dose activity, positive = more growth. actives 0.4% (n = 270,000); note: actives are rising curves; nearly all actives have a fitted effect of over 50% in size
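OD600 was taken as the measure of yeast growth restored by compound in an NS1-expressing S. cerevisiae strain. Cells had been washed out of glucose medium and diluted 1:100 into galactose -URA medium, pH 6.0.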
Pf growth 48h = inhibits P. falciparum growth in the first generation, 48 h; P. falciparum luciferase growth in erythrocytes, 48 h; Potency, µM (top dose mostly 28.7 µM), inactives show at the top dose activity change, negative = inhibition, hits mostly inhibitors; actives 5.9% (n = 310,000); AID 504832; active = well fitted inhibition curve with a large enough effect; inconclusive = small, poorly fitted or top-dose-only effect, or another doubt; inactive = no such curve, though single readings can be large or run the other way; note: % is set by controls: 0 for no effect and ±100 for the full control effect
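Read-out is firefly luciferase luminescence from an integrated reporter in P. falciparum, so falling signal marks reduced parasite growth. Infected erythrocytes were at 2% hematocrit and 0.1% parasitemia (final) in Albumax-supplemented RPMI 1640.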
Pf growth 96h = P. falciparum growth inhibition at 96 hours; P. falciparum luciferase reporter growth, 96 h; Potency, µM (titrated, usually from 28.7 µM), for inactives: at the highest dose activity change, negative = inhibition, usual class: inhibitors; actives 6.9% (n = 320,000); AID 504834; active = well fitted inhibition curve with a large enough effect; inconclusive = small, poorly fitted or top-dose-only effect, or another doubt; inactive = no such curve, though single readings can be large or run the other way; note: % is set by controls: 0 for no effect and ±100 for the full control effect
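Erythrocytes infected with luciferase-expressing P. falciparum were dispensed at 2% hematocrit and 0.05% parasitemia (final), then incubated with compounds 96 hours at 37 C in 5% CO2. Luminescence after detection reagent addition reported growth.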
* hit, by the source's call; ? = inconclusive; . = no result shown; [ ] = dose if it differs, or a comment. Unless noted, calls come from the whole dose curve. Potency is the fitted concentration of half-maximal effect.

SMILES	SARS PLpro yeast	NS1 function inh	Pf growth 48h	Pf growth 96h
COCCNC(=O)C1CC(c2cccc(OC)c2)=NO1 (stereo unspecified)	-3%	4%	17%	-20%
O=C(N/N=C\c1cc(Cl)ccc1O)c1ccc(S(=O)(=O)N2CCCCC2)cc1	?	14%	2.6µM*	2.9µM*
Cc1cc([N+](=O)[O-])nn1CC(=O)NCCc1c[nH]c2ccccc12	1%	.	?	30%
CC1(C)CC(NC(=O)CCc2nnc(CCCCc3ccccc3)o2)CCO1 (stereo unspecified)	1%	-3%	-20%	10µM*
CC/C(O)=C1\C(=O)CC(c2ccccc2)CC1=NC(C)C (stereo unspecified)	-12%	18%	?	?
COc1cccc(CN2CCN(Cc3nc(-c4cccc(F)c4F)oc3C)CC2=O)c1	0%	-7%	13µM*	?
COc1ccc(NC(=O)Nc2ccc(Cc3ccncc3)cc2)cc1OC	2%	20%	?	5.2µM*
O=C(c1cc(COc2ccc(F)cc2F)on1)N1CCN(C2CCCC2)C(=O)C1	4%	-59%	8.3µM*	-12%
CC(C)=CCN1CCN(Cc2cnc(N3CCOCC3)s2)CC1CCO (stereo unspecified)	-1%	-2%	160%	12µM*
CCNS(=O)(=O)c1ccc(CCC(=O)N2CCCC2)cc1	-1%	21%	?	-19%
CCOC(=O)N1CCN(C2=C(NS(=O)(=O)c3ccccc3)C(=O)c3ccccc3C2=O)CC1	-2%	8%	13µM*	9.3µM*
COc1ccc2c(c1)C=C([C@@H]1C[C@H]3CN(c4ccccc4)C(=O)[C@]34CCCN14)CO2	-2%	-1%	1.5µM*	?
CCOc1ccccc1Nc1cc(C)c2cccc(C)c2n1	-5%	0%	59%	209%
c1nc(N2CCOCC2)c2[nH]cnc2n1	.	12%	.	.
CCc1c(O)cc2n(c1=O)-c1ccc(Cl)cc1C2(C)C	-43%	-34%	12µM*	-27%
O=[N+]([O-])c1ccc(N2CCN(S(=O)(=O)c3ccccc3)CC2)cc1NCC1CCCO1 (stereo unspecified)	-7%	14%	8%	?
CCCCn1c(N2CCCC2)nc2c1c(=O)[nH]c(=O)n2C	0%	4%	-7%	-7%
O=S1(=O)c2ccccc2Nc2ccccc21	0%	2%	-1%	?
CC(C)c1ccc(CNC(=O)C(=O)NCC2CCCO2)cc1 (stereo unspecified)	1%	.	14%	?
N#Cc1ccccc1OCC(=O)N1CCN(C(=O)c2ccco2)CC1	13%	-9%	-2%	-4%
CC(NCC(=O)Nc1ccccc1C(=O)NC1CC1)c1ccco1 (stereo unspecified)	4%	.	1.7µM*	7%
COc1ccc(NC(=O)CSc2nnc(C)n2C2CC2)cc1S(=O)(=O)N1CCOCC1	5%	.	-22%	?
CCCc1nc2c(=O)n(C)c(=O)[nH]c2n1CCC	0%	2%	.	10µM*
CCN(CC)CCOC(=O)c1ccc(NC(=O)CCCN2C(=O)/C(=C\c3cccs3)SC2=S)cc1	1%	?	2.3µM*	4.1µM*
CC(C)COC(=O)C1C(=O)CC(C)(O)C(C(=O)OCC(C)C)C1c1cccnc1 (stereo unspecified)	1%	-3%	9.3µM*	.
SMILES	SARS PLpro yeast	NS1 function inh	Pf growth 48h	Pf growth 96h
Cc1cc(C(=O)N2CCCC(Nc3ccccc3)C2)c2ccc(F)cc2n1 (stereo unspecified)	2%	1%	3%	64%
COc1ccc(C(C(=O)NC2CCCCC2)N(C(=O)CCl)c2ccc(Cl)cc2)cc1 (stereo unspecified)	-10%	-6%	-5%	3.7µM*
CC(=O)NC(NC(=S)Nc1ccc(S(N)(=O)=O)cc1)C(Cl)(Cl)Cl (stereo unspecified)	0%	4%	-8%	-13%
O=C1[C@@H]2CSCN2C(=O)CN1Cc1c(F)cccc1Cl	0%	0%	2%	18%
c1cncc(-c2cc(-c3cc(-c4cccnc4)n[nH]3)[nH]n2)c1	.	22%	.	.
COc1ccc(CNC(=O)CN(C(=O)CCC(=O)Nc2ccccn2)c2cccc(C)c2C)cc1	-3%	-20%	?	2%
COC(=O)C1(C)Cc2cc(OC(C)=O)c(OC(C)=O)cc2N1 (stereo unspecified)	1%	2%	?	-62%
CC(Oc1cccc([N+](=O)[O-])c1)C(=O)NCCC1=CCCCC1 (stereo unspecified)	-2%	.	?	?
Oc1ccc(N=Nc2ccc3c(c2)OCCO3)c2ncccc12	4%	-50%	?	1µM*
CN1/C(=C\C=[N+](C)c2ccccc2)C(C)(C)c2ccccc21	-1%	-7%	0.41µM*	2.1µM*
CC(=NCC1CCCO1)c1c(O)n(C)c(=O)n(C)c1=O (stereo unspecified)	0%	-10%	3%	15µM*
CC1=NN(c2ccccc2)C(=O)/C1=C\c1cn(C)c2ccccc12	-1%	.	?	?
O=C(Nc1ccccc1-c1ccccc1)c1ccc(NC(=O)c2ccco2)cc1	-12%	-54%	12µM*	.
Cc1cccc(CSc2nc3ccncc3n2CC(=O)Nc2ccc(C)c(C)c2)c1	-1%	25%	1%	3.7µM*
COc1ccc(C)cc1S(=O)(=O)N1c2ccccc2CC1C (stereo unspecified)	-39%	-69%	?	.
COc1ccc(S(=O)(=O)N2CCC(c3nc4ccccc4[nH]3)CC2)cc1	1%	-3%	0%	43%
Cc1cc(-c2ccco2)n2c(nc3ccccc32)c1C#N	5%	3%	12µM*	69%
COc1ccc(Cn2nnnc2CN(Cc2cc3ccc(C)cc3[nH]c2=O)C2CCCC2)cc1	2%	-36%	9.3µM*	4%[5.75 µM]
Nc1ccccc1SSc1ccccc1N	-25%	-116%	?	?
CCCc1nc2oc3cc(OC)ccc3c(=O)c2c(=O)n1Cc1ccco1	-1%	-35%	9.3µM*	15%
CCO[C@@H]1OC(C(=O)NCc2nc3ccccc3[nH]2)=C[C@H](c2ccc(C(F)(F)F)cc2)[C@H]1CCCO	0%	0%	?	12µM*
COc1ccccc1C(=O)NCCC(=O)N1CCN(S(=O)(=O)c2ccc(Cl)cc2)CC1	-2%	.	?	13µM*
COCCN1CCCC(CNCc2cn(C)nc2-c2ccc(Oc3ccccc3)cc2)C1 (stereo unspecified)	0%	2%	6.6µM*	?
CN1/C(=C\C=C2C(=O)NC(=S)NC2=O)C(C)(C)c2ccccc21	1%	.	16%	-7%
CSC1=C(C#N)C(=O)NC(c2ccc(Cl)cc2)S1 (stereo unspecified)	0%	5%	-7%	30%
SMILES	SARS PLpro yeast	NS1 function inh	Pf growth 48h	Pf growth 96h
COc1cccc(CNC(=O)c2ccc(NC(=O)CC3SC(N4CCCC4)=NC3=O)cc2)c1 (stereo unspecified)	-4%	.	?	?
CC(CCc1ccccc1)NC(=O)COC(=O)c1ccc(NC(=O)CC#N)cc1 (stereo unspecified)	2%	4%	12µM*	?
CNc1ccc(/C=C/C(=O)c2ccc3c(c2)OCCO3)cc1[N+](=O)[O-]	-34%	-25%	29%	19%
Cc1cccc(NC(=S)N/N=C2\CC(C)(C)Oc3ccc(O)cc32)c1	?	10%	?	?
Cc1ccc(S(=O)(=O)NCCC(=O)OCC(=O)N(Cc2ccccc2)C(C)(C)C)cc1	2%	.	10%	-1%
CCOC(=O)C1CCCN(c2c(NCCCN(CC)c3ccccc3)c(=O)c2=O)C1 (stereo unspecified)	1%	-5%	?	21%
